# Results filed as inconclusive are left out. Values without a mark were called inactive. Active and inactive are the calls of the source. Calls follow the shape of the dose curve; as a rule, active = well fitted inhibition curve with a large enough effect; inconclusive = small, poorly fitted or top-dose-only effect; inactive = flat fitted curve, though single readings scatter.
# Legend:
# CRL-7250 = normal cell line; test: Cytotoxic Profiling of Annotated Libraries Using Quantitative High-Throughput Screening (AID 1296008); conditions: Five cell lines viability, CellTiter-Glo ATP luminescence, 48-72 h; max response: active compounds read low; also: nearly all actives have a fitted effect of over 60% in size
# Procedure, shortened: (§1)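 Cytotoxicity was measured as CellTiter-Glo ATP luminescence, read after 10 min at room temperature. Compound treatment of the cells lasted 48 or 72 hr at 37 degrees Celsius in a qHTS format.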
# HEK293 = test: as above; conditions: Five cell lines viability, CellTiter-Glo ATP luminescence, 48-72 h; max response: active compounds read low
# Procedure, shortened: as §1
# % is scaled to controls: 0 for no effect and ±100 for the full control effect; potency is read from the fitted curve at half-maximal effect.
compound,measurement,setting,value
C=C1C(O)C(O)C2(CC3C(C)=CCC4C(C)(CO)CCCC34C)OC2C1O (stereo not drawn),max response,CRL-7250,-2.93%
same,max response,HEK293,-13.5%
CC(C)Oc1ccc(C(=O)NC(CNC(=O)CN(C)C)Cc2ccc(-c3cn4cccc(C(C)O)c4n3)cc2)cc1Cl (stereo not drawn),max response,CRL-7250,-25.1%
same,Potency,HEK293,0.206 µM (active)
CC1CC(C(O)C(C)(C)O)OC2CC3(C)C4(C)CCC5C(C)(C)C(=O)CCC5(C)C4CCC3(O)C12O (stereo not drawn),max response,CRL-7250,3.36%
same,max response,HEK293,-2.59%
CC(C)(F)C[C@@H](N[C@@H](c1ccc(-c2ccc(S(C)(=O)=O)cc2)cc1)C(F)(F)F)C(=O)NC1(C#N)CC1,max response,CRL-7250,0.789%
same,max response,HEK293,-10.4%
CCc1c(-c2ccccc2)c(-c2ccccc2)nn1-c1ccccc1-c1cccc(OCC(=O)O)c1,max response,CRL-7250,-8.36%
same,max response,HEK293,-14.2%
CC12CCC(OC3OC(CO)C(O)C(OC4OC(CO)C(O)C(O)C4O)C3O)CC1CCC1C2CCC2(C)/C(=C3/COC(=O)C3)CCC12O (stereo not drawn),max response,CRL-7250,-8.75%
same,max response,HEK293,-1.14%
Cc1cccc(-c2[nH]c(Cc3cccc(C(N)=O)c3)nc2-c2ccc3nccnc3c2)n1,max response,CRL-7250,4.2%
same,outcome,HEK293,inactive
C[C@@H]1O[C@@H](OC[C@H]2O[C@@H](OC(CCCCc3ccc(O)cc3)CCc3ccc(O)cc3)[C@H](O)[C@@H](O)[C@@H]2O)[C@H](O)[C@H](O)[C@H]1O (stereo partly drawn),max response,CRL-7250,3.8%
same,max response,HEK293,1.77%
c1ccc(-c2ncc(CN3CCN(c4ncccn4)CC3)[nH]2)cc1,max response,CRL-7250,-0.931%
same,max response,HEK293,0.625%
CC(C)(O[C@@H]1O[C@H](CO)[C@@H](O)[C@H](O)[C@H]1O)C(OC(=O)/C=C\c1ccc(O)cc1)C(=O)OCc1ccc(O[C@@H]2O[C@H](CO)[C@@H](O)[C@H](O)[C@H]2O)cc1 (stereo partly drawn),max response,CRL-7250,-12.2%
same,max response,HEK293,-30.7%
CC1=C2C3OC(=O)C(C)C3(O)CCC2(C)CCC1O (stereo not drawn),max response,CRL-7250,-5.4%
same,max response,HEK293,-8.27%
C[C@@H]1O[C@@H](O[C@H]2[C@@H](OC(=O)[C@]34CCC(C)(C)CC3C3=CCC5[C@@]6(C)C[C@H](O)[C@H](O[C@@H]7O[C@H](C(=O)O)[C@@H](O)[C@H](O)[C@H]7O)[C@@](C)(C(=O)O)C6CC[C@@]5(C)[C@]3(C)CC4)OC[C@H](O)[C@@H]2O)[C@H](O)[C@H](O)[C@H]1O[C@@H]1OC[C@@H](O)[C@H](O)[C@H]1O (stereo partly drawn),max response,CRL-7250,-0.804%
same,max response,HEK293,-1.89%
CC(C)=CCC/C(C)=C/CCC1(C)Oc2c(c(O)cc3c2CN(C(CCC(=O)O)C(=O)O)C3=O)CC1O (stereo not drawn),max response,CRL-7250,-8.75%
same,max response,HEK293,-4.48%
C[C@@H]1CCC/C=C/[C@H]2CC(=O)C[C@@H]2[C@@H](O)/C=C/C(=O)O1,max response,CRL-7250,-3.74%
same,max response,HEK293,-12%
CCOc1ccc(S(=O)(=O)n2c(C)nc3ccccc32)cc1,max response,CRL-7250,-1.87%
same,max response,HEK293,-8.26%
CCc1cnn2c(NCc3ccc[n+]([O-])c3)cc(N3CCCCC3CCO)nc12 (stereo not drawn),Potency,CRL-7250,0.0046 µM (active)
same,Potency,HEK293,0.013 µM (active)
CC[C@H]1OC(=O)[C@](C)(F)C(=O)[C@H](C)[C@@H](O[C@@H]2O[C@H](C)C[C@H](N(C)C)[C@H]2O)[C@](C)(OC)C[C@@H](C)C(=O)[C@@H](C)[C@H]2N(CCCCn3cc(-c4cccc(N)c4)nn3)C(=O)O[C@]12C,max response,CRL-7250,-0.28%
same,Potency,HEK293,1.46 µM (active)
C[C@H](Nc1ncnc2nc[nH]c12)c1cc2ccc(F)cc2nc1-c1ccccn1,max response,CRL-7250,-2.06%
same,outcome,HEK293,inactive
COc1cc(/C=C/C=O)cc(OC)c1O[C@@H]1O[C@H](CO)[C@@H](O)[C@H](O)[C@H]1O,max response,CRL-7250,-11.6%
same,max response,HEK293,-3.11%
